IDE exosite FP = exo-site inhibitors of human IDE, primary screen, biochemical, fluorescence anisotropy, probe displacement. Insulin-degrading enzyme (Homo sapiens), P14735. purified IDE, FL-6b probe fluorescence polarization; stronger effect = lower value. z-score at 20 µM. 6.3% of 17,000 active. AID 1259349, 2017;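 active = z-score of -3 or lower, meaning strong loss of probe binding signal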;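 also: His-tagged human IDE residues 42-1019 made in E. coli with 30 nM FL-6b probe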
The depositor's hits bear a star. Only a selection was taken, and hits are over-represented in it overall.

SMILES	IDE exosite FP
C/C=C/c1ccc([C@H]2[C@@H](CO)N(C(C)=O)[C@@H]2CN(CCOC)C(C)=O)cc1	1.7
COc1cccc(-c2ccc(C3[C@H]4CNC[C@@H]3N4Cc3ccc(F)cc3)cc2)c1 (stereo partly drawn)	3.6
CCS(=O)(=O)Nc1ccc2c(c1)C(=O)N(C)C[C@@H](OC)[C@H](C)CN(CC1CCCCC1)[C@@H](C)CO2	-0.075
COc1ccc(C#Cc2ccc([C@@H]3[C@H](CO)N4C(=O)CN(C(=O)c5cccnc5)C[C@@H]34)cc2)cc1	0.25
COCC(=O)N1CCCCN2[C@H](CO)[C@@H](c3ccc(C#Cc4ccc(OC)cc4)cc3)[C@@H]2C1	-1.4
C[C@H]1CN([C@@H](C)CO)C(=O)c2cc(/C=C/c3ccccc3)cnc2O[C@H]1CN(C)S(=O)(=O)c1ccccc1F	0.065
O=C(Cc1ccccc1)N1CC(=O)N2[C@H](C1)[C@@H](c1ccc(-c3cccc(F)c3)cc1)[C@@H]2CO	-3.5*
O=S(=O)(Cc1ccccc1)N1CCCCN2[C@H](C1)[C@H](c1ccc(-c3ccccc3)cc1)[C@@H]2CO	2.8
N#Cc1cccc(-c2ccc([C@H]3[C@H]4CN(C(=O)Nc5ccc(F)cc5)CCCCN4[C@H]3CO)cc2)c1	3.6
N#C[C@H]1[C@H](c2ccccc2-c2ccc(F)cc2)[C@H](CO)N1c1ncc(-c2ccccc2)s1	0.63
O=C(Cc1ccncc1)N1CC[C@@H]2[C@H]1c1cc(-c3ccccc3F)ccc1N[C@@H]2CO	0.0065
COc1cccc(S(=O)(=O)N2[C@@H]3CNC[C@H]2C3c2ccc(-c3cccc(C)c3)cc2)c1 (stereo partly drawn)	-1.5
CC(=O)N1CC2(C1)[C@@H](c1ccccc1)[C@@H](CO)N2C(=O)Cc1ccccc1	-0.36
COc1ccccc1-c1ccc([C@H]2[C@@H](CO)N3CCCCN(Cc4ccncc4)C[C@H]23)cc1	-8.9*
c1ncc(-c2ccc(C3[C@@H]4CN(Cc5cocn5)C[C@H]3N4)cc2)cn1 (stereo partly drawn)	3.7
COc1ccc(NC(=O)N2CC(=O)N3[C@H](CO)[C@H](c4ccc(Br)cc4)[C@@H]3C2)cc1	-0.052
COC(=O)C[C@H]1CC[C@@H]2[C@H](COc3ccc(NC(=O)Nc4cccc(C#N)c4)cc3C(=O)N2C)O1	-0.68
N#C[C@H]1[C@H](c2ccc(C#Cc3ccccc3F)cc2)[C@H](CO)N1C(=O)C1CCC1	2.2
COc1ccc(-c2ccc([C@@H]3[C@H]4CN(C(=O)c5ccc(F)cc5)CCCCN4[C@H]3CO)cc2)cc1	1.5
C(=C\c1ccc(C2[C@@H]3CN(Cc4ccccn4)C[C@H]2N3)cc1)/c1ccccc1 (stereo partly drawn)	-5.2*
C/C=C/c1ccc([C@@H]2[C@H](CO)N(CC3CCOCC3)C23CN(C(=O)COC)C3)cc1	-0.65
COc1cccc(S(=O)(=O)N2CCCCN3[C@H](CO)[C@@H](c4ccc(C#CC5CC5)cc4)[C@H]3C2)c1	1.2
COc1ccccc1-c1ccc([C@@H]2[C@@H](CO)N(C(=O)C3CCC3)[C@H]2C#N)cc1	-6.5*
CCC(=O)N1CCCCN2[C@H](C1)[C@H](c1ccc(-c3ccc(F)cc3)cc1)[C@@H]2CO	1.5
COc1cccc(C#Cc2ccc([C@H]3[C@@H](CO)N4C(=O)CN(C(=O)Cc5ccccc5)C[C@@H]34)cc2)c1	1.4
SMILES	IDE exosite FP
O=C(C[C@@H]1CC[C@@H](NS(=O)(=O)c2ccc(F)cc2)[C@@H](CO)O1)N1CCN(c2ccccc2)CC1	2.9
COc1ccc(NC(=O)N2CCCCN3[C@@H](CO)[C@H](c4ccc(-c5ccccc5C)cc4)[C@@H]3C2)cc1	-10*
O=C(NC[C@@H]1N[C@@H](CO)[C@@H]1c1ccccc1)c1ccccc1F	0.95
Cc1ccccc1-c1ccc([C@H]2[C@H](CO)N3CCCCN(S(=O)(=O)c4cn(C)cn4)C[C@@H]23)cc1	-7.1*
COc1ccccc1NC(=O)N1CCCCN2[C@@H](CO)[C@H](c3ccc(C#CC4CCCC4)cc3)[C@@H]2C1	1.9
COc1cccc(-c2ccc([C@@H]3[C@@H](CO)N4C(=O)CN(C(=O)c5cccnc5)C[C@H]34)cc2)c1	-1.3
COc1cccc(-c2ccc([C@@H]3[C@H]4CN(C(=O)NC(C)C)CCCCN4[C@H]3CO)cc2)c1	-8*
N#C[C@H]1[C@@H](c2ccccc2-c2ccccc2)[C@H](CO)N1C(=O)Cc1ccccc1	0.032
O=C(NC[C@H]1N[C@H](CO)[C@@H]1c1ccc(-c2cncnc2)cc1)c1ccccc1F	2.2
CCCC#Cc1ccc([C@@H]2[C@H](CO)N3CCCCN(Cc4ccncc4)C[C@@H]23)cc1	2.8
CO[C@@H]1CN(C)C(=O)c2cc(NS(C)(=O)=O)ccc2OC[C@@H](C)N(C(=O)C2CCOCC2)C[C@@H]1C	0.088
N#C[C@H]1[C@H](c2ccc(C#Cc3ccc(F)cc3)cc2)[C@H](CO)N1C(=O)C1CC1	4.4
COc1ccc(C#Cc2ccc([C@@H]3[C@@H](CO)N4CCCCN(C(=O)Nc5ccccc5)C[C@@H]34)cc2)cc1	2.1
C[C@H](NC(=O)C[C@@H]1CC[C@@H]2[C@@H](COc3ccc(NS(=O)(=O)c4ccc(Cl)cc4)cc3C(=O)N2C)O1)c1ccccc1	-0.35
OC[C@@H]1[C@@H](c2ccc(C#Cc3ccccc3)cc2)[C@@H]2CN(Cc3ccccn3)CCCCN12	-8.6*
OC[C@@H]1[C@H](c2ccc(C#Cc3ccccc3F)cc2)[C@@H]2CN(CC3CCOCC3)CCCCN12	-1.7
COc1ccc(-c2ccc([C@@H]3[C@H]4CN(C(=O)C5CCOCC5)CC(=O)N4[C@H]3CO)cc2)cc1	-1.5
CN(C)C(=O)c1ccc(-c2ccc(C3[C@@H]4CN(C(=O)c5ccccn5)C[C@H]3N4)cc2)cc1 (stereo partly drawn)	1.1
C[C@@H]1CCCCO[C@H](CN(C)C(=O)CCCN(C)C)[C@@H](C)CN([C@H](C)CO)C(=O)c2cc(NS(=O)(=O)c3ccc(Cl)cc3)ccc2O1	0.28
Cc1ccccc1-c1ccc(C2[C@@H]3CN(Cc4cccnc4)C[C@H]2N3)cc1 (stereo partly drawn)	-14*
O=C(C1CCC1)N1CC(=O)N2[C@H](C1)[C@@H](c1ccc(C#CCc3ccccc3)cc1)[C@@H]2CO	-0.42
Cc1ccccc1-c1ccc([C@H]2[C@@H](CO)N3C(=O)CN(C(=O)c4ccccc4)C[C@@H]23)cc1	-8.3*
N#C[C@H]1N[C@H](CO)[C@H]1c1ccc(C#Cc2ccccc2F)cc1	-0.075
COc1ccc(C#Cc2ccc([C@H]3[C@@H](CO)N4C(=O)CN(C(C)=O)C[C@H]34)cc2)cc1	1.7
COc1ccc(C#Cc2ccc([C@H]3[C@@H](CO)N4C(=O)CN(C(=O)Nc5ccccc5F)C[C@@H]34)cc2)cc1	5.2
SMILES	IDE exosite FP
CCN(C[C@H]1N[C@H](CO)[C@@H]1c1ccc(-c2cccc(C#N)c2)cc1)C(C)=O	4.3
O=C(Nc1cc(F)ccc1F)N1CCCCN2[C@H](C1)[C@H](c1ccc(-c3ccccc3)cc1)[C@@H]2CO	2.9
Cc1noc(C)c1NC(=O)Nc1ccc2c(c1)C(=O)N(C)[C@H]1CC[C@@H](CC(=O)N[C@@H]3CCN(Cc4ccccc4)C3)O[C@@H]1CO2	0.21
O=C(Nc1ccc(F)cc1)N1CC(=O)N2[C@@H](CO)[C@@H](c3ccc(-c4ccc(F)cc4)cc3)[C@@H]2C1	1.2
CN1CCN(C(=O)C[C@@H]2CC[C@H]3[C@@H](COC[C@@H](O)CN3Cc3cccc(-c4ccncc4)c3)O2)CC1	1.9
O=C(Nc1ccc(Cl)cc1)N1[C@@H]2CNC[C@H]1C2c1ccc(/C=C/c2ccccc2)cc1 (stereo partly drawn)	0.11
CCCNC(=O)N1[C@@H](CO)[C@@H](c2ccc(-c3ccccc3)cc2)[C@@H]1CNC(C)=O	0.87

High-throughput results deposited in PubChem by Broad Institute.
